From PubChem
In the library only some 1.8% were active in any assay of this set; here they are far more common.
Fam108B counter = counter-screen for RBBP9 inhibitors: inhibitors of mouse Fam108B; recombinant Fam108B, FP-Rh probe fluorescence polarization; inhibition, % at 9.51 µM; actives 0.33% (n = 300,000); AID 1947;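 active = inhibition above the screen mean inhibition plus 3 SD, computed separately per campaign, cut at about 18% in these data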;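 note: inhibitors lower polarization as less probe binds the enzyme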
LYPLA2 counter = blocks human lysophospholipase 2, a PME1 counter-screen | recombinant LYPLA2, FP-Rh probe fluorescence polarization | inhibition, % at 5.9 µM | actives 0.38% (n = 320,000);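 active = inhibition above the screen-wide mean plus 3 SD, limit set per campaign, cut at about 26% in these data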;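 note: 0% = LYPLA2 with DMSO and 100% = wells lacking LYPLA2 enzyme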
Target sequence (O95372 whole entry, looked up): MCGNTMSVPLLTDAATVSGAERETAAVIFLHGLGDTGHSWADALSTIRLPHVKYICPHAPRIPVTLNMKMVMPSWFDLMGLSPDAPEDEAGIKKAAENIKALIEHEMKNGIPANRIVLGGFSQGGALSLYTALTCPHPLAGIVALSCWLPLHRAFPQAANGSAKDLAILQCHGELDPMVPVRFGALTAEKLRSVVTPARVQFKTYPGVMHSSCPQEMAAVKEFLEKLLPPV
PP1 counter = counter-screen for PP5 inhibitors: inhibitors of human PP1-alpha | P62136 | purified PP1alpha, OMFP fluorescence | inhibition, % at 6.7 µM | actives 0.9% (n = 320,000);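 active = inhibition above the mean inhibition of all tested compounds plus 3 SD, computed separately for each screening campaign, cut at about 15% in these data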
Target sequence (P62136 whole entry, looked up): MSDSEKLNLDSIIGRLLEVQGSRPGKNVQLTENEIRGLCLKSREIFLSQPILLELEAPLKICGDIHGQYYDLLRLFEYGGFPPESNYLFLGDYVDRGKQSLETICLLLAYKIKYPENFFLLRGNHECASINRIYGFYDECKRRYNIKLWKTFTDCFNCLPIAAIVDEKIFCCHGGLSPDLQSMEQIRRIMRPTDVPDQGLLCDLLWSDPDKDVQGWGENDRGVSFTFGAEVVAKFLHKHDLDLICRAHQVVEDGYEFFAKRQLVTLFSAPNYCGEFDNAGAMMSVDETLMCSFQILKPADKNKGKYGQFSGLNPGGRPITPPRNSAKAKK
PME-1 primary = blocks human protein phosphatase methylesterase 1; Q9Y570; recombinant PME-1, FP-Rh probe fluorescence polarization; inhibition, % at 5.9 µM; actives 0.53% (n = 320,000); AID 2130;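 active = inhibition above the campaign mean of all compounds plus 3 SD, cut at about 26% in these data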;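 note: competitive labeling of PME-1 active site by serine hydrolase directed probe; 0% = PME-1 with DMSO and 100% = wells lacking PME-1 enzyme; inhibitors block probe labeling so polarization falls and inhibition rises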
LYPLA1 counter = counter-screen for PME1 inhibitors: inhibitors of human LYPLA1; O75608; recombinant LYPLA1, FP-Rh probe fluorescence polarization; inhibition, % at 5.9 µM; actives 0.16% (n = 320,000); AID 2174;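 active = inhibition above the mean of all tested compounds plus 3 SD, set per campaign, cut at about 14% in these data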;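 note: inhibitors block serine hydrolase probe labeling of LYPLA1 so polarization falls; 0% = enzyme with DMSO and 100% = wells lacking LYPLA1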
PP5 inh = blocks human protein phosphatase 5 activity; AID 1987; inhibition, % at 6.7 µM; actives 0.18% (n = 320,000); purified PP5c, OMFP substrate fluorescence; P53041;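 active = inhibition above the campaign's mean inhibition across all tested compounds plus 3 SD, cut at about 9.5% in these data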;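 note: 0% = DMSO only and 100% = 100 µM cantharidin control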
* = called active by the depositor.

`NC(=O)c1sc2nc(-c3ccccc3)c3c(c2c1N)CCCC3` gave Fam108B counter 5, LYPLA2 counter 1, PP1 counter 6, PME-1 primary 33*, LYPLA1 counter 0 and PP5 inh 1.
Screening COc1ccc(/C=C/C(=O)NC(=S)NNC(=O)c2cccnc2)cc1 returned Fam108B counter 5, LYPLA2 counter 7, PP1 counter 16*, PME-1 primary 1, LYPLA1 counter 4 and PP5 inh 1.
For O=C(CCCc1c[nH]c2ccccc12)NCCc1c[nH]c2ccccc12 the results were Fam108B counter 0, LYPLA2 counter -7, PP1 counter 0, PME-1 primary 0, LYPLA1 counter -6 and PP5 inh 2.
COc1cc(C2Nc3cccc4cccc(c34)N2)ccc1OC(C)=O was read as Fam108B counter 22*, LYPLA2 counter -1, PP1 counter 3, PME-1 primary 16, LYPLA1 counter -8 and PP5 inh 3.
`O=C(N/N=C/c1ccc([N+](=O)[O-])o1)c1cc(-c2cccc(Br)c2)nc2ccccc12` gave Fam108B counter 9, LYPLA2 counter -3, PP1 counter 16*, PME-1 primary 9, LYPLA1 counter -16 and PP5 inh 5.
CCOC(=O)c1c(-n2cnnn2)sc2c1CCCC2 was read as Fam108B counter -3, LYPLA2 counter 5, PP1 counter -4, PME-1 primary 5, LYPLA1 counter -2 and PP5 inh 2.
`O=C(COC(=O)c1cc(S(=O)(=O)N2CCCCC2)ccc1N1CCOCC1)c1ccccc1` gave Fam108B counter 1, LYPLA2 counter 5, PP1 counter -3, PME-1 primary 1, LYPLA1 counter -1 and PP5 inh 2.
`Nc1ccc(CCn2ccnc2)cc1` gave Fam108B counter 0, LYPLA2 counter 2, PP1 counter 8, PME-1 primary -2, LYPLA1 counter 1 and PP5 inh 1.
Screening COc1ccccc1OC(C)C(=O)Nc1ccc(S(=O)(=O)N2CCN(C)CC2)cc1 (stereo unspecified) returned Fam108B counter -2, LYPLA2 counter -6, PP1 counter 2, PME-1 primary -3, LYPLA1 counter -2 and PP5 inh 1.
`COc1ccc2ccc3c(c2c1)N=C[C@]1(O3)N(C)c2ccccc2C1(C)C` gave Fam108B counter -1, LYPLA2 counter -9, PP1 counter 8, PME-1 primary 45*, LYPLA1 counter -6 and PP5 inh -1.
Screening Cc1cc(C)c2nc(NNC(=O)c3ccc(S(=O)(=O)N4CCCCC4)cc3)sc2c1 returned Fam108B counter 14, LYPLA2 counter 7, PP1 counter 16*, PME-1 primary 7, LYPLA1 counter -1 and PP5 inh 0.
Screening N=C1S/C(=C\c2cccc3ccccc23)C(=O)N1c1ccc(F)cc1 returned Fam108B counter -11, LYPLA2 counter -10, PP1 counter 17*, PME-1 primary -12, LYPLA1 counter -6 and PP5 inh 1.
`COc1cc(/C=N/NC(=S)Nc2cccc(S(=O)(=O)N(C)C)c2)cc(OC)c1O` gave Fam108B counter 4, LYPLA2 counter 5, PP1 counter 2, PME-1 primary 29*, LYPLA1 counter -2 and PP5 inh 3.
For C#CCOCCOCCOCCNc1nc(N2CCN(C(=O)CCCCCCCCCCNC(=O)[C@H]([C@@H](C)CC)n3cc(CCCCN=C(N)N)nn3)CC2)nc(N2CCN(C(=O)CCCCCCCCCCNC(=O)[C@H]([C@@H](C)CC)n3cc(CCCCN=C(N)N)nn3)CC2)n1 the results were Fam108B counter -23, LYPLA2 counter 33*, PP1 counter 74*, PME-1 primary -12, LYPLA1 counter -2 and PP5 inh 9.
O=C(OC[C@H]1O[C@@H](OC(=O)c2cc(O)c(O)c(OC(=O)c3cc(O)c(O)c(O)c3)c2)[C@H](OC(=O)c2cc(O)c(O)c(OC(=O)c3cc(O)c(O)c(O)c3)c2)[C@@H](OC(=O)c2cc(O)c(O)c(OC(=O)c3cc(O)c(O)c(O)c3)c2)[C@@H]1OC(=O)c1cc(O)c(O)c(OC(=O)c2cc(O)c(O)c(O)c2)c1)c1cc(O)c(O)c(OC(=O)c2cc(O)c(O)c(O)c2)c1 was read as Fam108B counter 65*, LYPLA2 counter 17, PP1 counter 82*, PME-1 primary 26*, LYPLA1 counter 0 and PP5 inh 4.
Screening O=C(O)c1ccc(N/N=C/c2ccc(-c3cccc(Cl)c3)o2)cc1 returned Fam108B counter 17, LYPLA2 counter 8, PP1 counter 5, PME-1 primary 24, LYPLA1 counter 8 and PP5 inh 3.
Nc1ccc(Nc2nc3ccccc3[nH]2)cc1 was read as Fam108B counter 17, LYPLA2 counter 5, PP1 counter 4, PME-1 primary 40*, LYPLA1 counter -8 and PP5 inh 3.
C#CCOCCOCCOCCNc1nc(N2CCN(C(=O)CCCCCCCCCCNC(=O)[C@H](CO)n3cc(CCCSC)nn3)CC2)nc(N2CCN(C(=O)CCCCCCCCCCNC(=O)[C@@H]([C@H](C)O)n3cc(C)nn3)CC2)n1 was read as Fam108B counter -48, LYPLA2 counter -56, PP1 counter 31*, PME-1 primary -59, LYPLA1 counter -32 and PP5 inh 2.
`O=C(CSc1cn(Cc2ccccc2)c2ccccc12)Nc1nccs1` gave Fam108B counter -3, LYPLA2 counter -6, PP1 counter 16*, PME-1 primary 1, LYPLA1 counter -4 and PP5 inh 5.
Screening COc1cccc(NC(=O)c2nnn(CC(=O)Nc3cc(C)cc(C)c3)c2N)c1 returned Fam108B counter -4, LYPLA2 counter -5, PP1 counter 5, PME-1 primary -1, LYPLA1 counter -2 and PP5 inh 4.
Screening O=C(CC1C(=O)NCCN1CC1CCCCC1)NCCCN1CCOCC1 (stereo unspecified) returned Fam108B counter 5, LYPLA2 counter 1, PP1 counter -4, PME-1 primary 7, LYPLA1 counter 0 and PP5 inh 2.
Screening CN(C)c1ccc(NC(=O)Nc2cccc(Cl)c2)cc1 returned Fam108B counter 5, LYPLA2 counter 3, PP1 counter -2, PME-1 primary 32*, LYPLA1 counter -4 and PP5 inh 2.
For CC(C)(C)c1ccc(Cn2nnc3c(=O)[nH]c(C4CCCN(C(=O)c5cccs5)C4)nc32)cc1 (stereo unspecified) the results were Fam108B counter -3, LYPLA2 counter -5, PP1 counter 16*, PME-1 primary 24, LYPLA1 counter 3 and PP5 inh 3.
`CCc1cc(C(=O)O)c(NC(=O)/C=C/c2ccc(OC)cc2)s1` gave Fam108B counter 2, LYPLA2 counter 7, PP1 counter -4, PME-1 primary -84, LYPLA1 counter 5 and PP5 inh 3.
`CCc1nnc(NC(=O)C2Cc3ccccc3CN2S(=O)(=O)c2c(C)c(C)cc(C)c2C)s1` (stereo unspecified) gave Fam108B counter -9, LYPLA2 counter -7, PP1 counter 17*, PME-1 primary -13, LYPLA1 counter -7 and PP5 inh 4.
